Screens deposited in PubChem BioAssay by National Center for Advancing Translational Sciences (NCATS).
SARS PLP yeast: SARS-CoV PLP inhibition in yeast | S. cerevisiae expressing SARS-CoV PLpro, growth rescue | actives 0.19% (n = 330,000) | Potency, µM (series often up to 32.9 µM), for inactives: at the highest dose activity, positive = growth rescue, actives largely listed as activators; calls by dose curve; note: potency is the fitted concentration of half-maximal effect; 0% is about no effect; nearly all actives have a fitted effect of over 55% in size
AmpC inh no detg: AmpC beta-lactamase inhibition without detergent; P00811; AmpC nitrocefin hydrolysis, absorbance 480 nm, 0.0001% Triton; Potency, µM (doses to about 57.1 µM), for inactives: at the top dose activity change, negative = inhibition, actives largely listed as inhibitors; actives 0.52% (n = 330,000);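 note: potency is the fitted concentration of half-maximal effect; plate controls were no compound for no effect and no enzyme for full effect; nearly all actives have a fitted effect of over 20% in size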
Target sequence (P00811 whole entry, looked up): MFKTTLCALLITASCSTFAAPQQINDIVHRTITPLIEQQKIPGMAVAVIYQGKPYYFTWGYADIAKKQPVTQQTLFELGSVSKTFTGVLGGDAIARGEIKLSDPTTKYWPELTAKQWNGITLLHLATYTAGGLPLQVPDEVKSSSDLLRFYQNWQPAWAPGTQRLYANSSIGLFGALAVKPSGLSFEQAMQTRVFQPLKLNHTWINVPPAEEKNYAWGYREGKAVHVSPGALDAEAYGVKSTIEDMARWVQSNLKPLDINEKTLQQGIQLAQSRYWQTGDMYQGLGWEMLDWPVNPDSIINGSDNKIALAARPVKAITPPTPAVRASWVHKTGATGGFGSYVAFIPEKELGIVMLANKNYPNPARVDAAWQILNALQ
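AmpC (5.3 nM in the dispensed reagent) in 20 mM phosphate pH 7.0 with 0.01% (detergent screen) or 0.0001% Triton X-100 was preincubated with compounds for 15 min at room temperature. Nitrocefin was then added from an 800 uM solution, and hydrolysis was followed at 480 nm.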
Shiga toxin inh: blocks Shiga toxin action in Vero cells. Vero cells, Shiga toxin protein synthesis inhibition reporter. inhibition, % at 38.7 µM. actives 9.2% (n = 290,000); in the data active = inhibition mostly above about 28%, no sharp cut-off; inactive = mostly below about 43%; note: 0% is about no effect
AMA1-RON2 inh: inhibitors of Plasmodium falciparum AMA1-RON2 interaction. AlphaScreen AMA1-biotinylated RON2 peptide binding. Potency, µM (series often up to 58.2 µM), without a hit: top-dose activity change, negative = inhibition, actives largely listed as inhibitors. actives 0.2% (n = 360,000). AID 720542;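 note: potency is the fitted concentration of half-maximal effect; 0% = vehicle wells and -100% = peptide control; nearly all actives have a fitted effect of over 45% in size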
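AMA1 (3D7) with his tag at 25 nM final met compounds first, then biotinylated RON2 peptide at 25 nM; detection used donor plus acceptor beads, 10 µg/mL apiece, read by AlphaScreen after 30 min at room temperature.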
AmpC detergent: AmpC beta-lactamase inhibition with detergent present. Potency, µM (series often up to 114 µM), for inactives: at the highest dose activity change, negative = inhibition, usual class: inhibitors. AmpC hydrolysis of nitrocefin, absorbance 480 nm, 0.01% Triton. actives 0.041% (n = 370,000). P00811. AID 485294;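 note: potency is the fitted concentration of half-maximal effect; 0% = no-compound wells and -100% = no-enzyme wells; nearly all actives have a fitted effect of over 25% in size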
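20 mM phosphate pH 7.0 + 0.01% (detergent screen) or 0.0001% Triton X-100; 5.3 nM AmpC reagent; cpd preinc 15 min RT; nitrocefin (800 uM stock) to start; A480 q20 s × 4 min; Activity was normalised to no-enzyme and no-compound control wells.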
CHX counter: counter-screen for Shiga toxin inhibitors: cycloheximide protein synthesis inhibition. cell reporter, cycloheximide protein synthesis inhibition counterscreen. actives 12% (n = 300,000). max response, %. AID 2314; in the data active = max response mostly above about 13%, no sharp cut-off; inactive = mostly below about 14%; note: read at 38.3 µM for the half of the compounds with a filed dose; 0% is about no effect
* marks the source's active call; other numbers are inactive results; [ ] = remark or other dose. Many of the other results were omitted from the sample, so hits are more common in it than they were. Unless noted, calls come from the whole dose curve; as a rule, active = well fitted curve in the direction sought with a large enough effect; inconclusive = small, poorly fitted or top-dose-only effect, or another doubt; inactive = no such curve, though single readings can be large; an effect the other way counts as inactive or inconclusive.

Results for COc1cccc(OCc2cc(C(=O)N(C)Cc3nc(C)cs3)no2)c1 ?
SARS PLP yeast: -3%; AmpC inh no detg: 58%; Shiga toxin inh: 108*; AMA1-RON2 inh: 18%; AmpC detergent: 0%; CHX counter: 56*

Results for Cc1ccc(Nc2nc(N)nc(CSc3nccn3C)n2)c(C)c1 ?
SARS PLP yeast: 6%; AmpC inh no detg: -12%; Shiga toxin inh: 42*; AMA1-RON2 inh: -2%; AmpC detergent: -13%; CHX counter: 18*

What do the screens show for `COc1ccc(CCC(=O)N2c3ccccc3CC2C)cc1` (centres undefined)?
SARS PLP yeast: -9%; AmpC inh no detg: -21%; Shiga toxin inh: 88*; AMA1-RON2 inh: 7%; AmpC detergent: -15%; CHX counter: 35*

What do the screens show for `CC(=Cc1cccs1)C(=O)c1ccccc1`?
AMA1-RON2 inh: 14%

What do the screens show for `Cc1ccc2c(c1)sc1nc(=O)n(-c3ccc(Cl)cc3)c(=O)n12`?
SARS PLP yeast: -9%; AmpC inh no detg: -23%; Shiga toxin inh: -17; AMA1-RON2 inh: -15%; AmpC detergent: 0%; CHX counter: -1

What do the screens show for `COc1nc(NCCc2ccc(OC)c(OC)c2)nc(Nc2ccccc2)n1`?
SARS PLP yeast: -1%; AmpC inh no detg: 73%; AMA1-RON2 inh: inconclusive; AmpC detergent: -4%; CHX counter: 54*

Results for Cc1ccc(CN2CCC[C@]3(N[C@H](c4ccc(C(F)(F)F)cc4)[C@@H]4C(=O)N(C)C(=O)[C@@H]43)C2=O)cc1 ?
AMA1-RON2 inh: 2%

Results for O=C(Oc1cccc2cccnc12)c1cccs1 ?
SARS PLP yeast: -37%; AmpC inh no detg: -24%; Shiga toxin inh: 41; AMA1-RON2 inh: -6%; AmpC detergent: 1%; CHX counter: 21*

What do the screens show for `CCOc1ccc(CC(=O)NCC(c2cccs2)S(=O)(=O)c2ccc(F)c(C)c2)cc1` (centres undefined)?
AmpC detergent: 6%

Results for COc1ccc(C(=O)N2CCCC(CNC(=O)c3ccc(F)cc3)C2)cc1OC (centres undefined) ?
SARS PLP yeast: 2%; AmpC inh no detg: 0%; Shiga toxin inh: 3; AMA1-RON2 inh: -11%; AmpC detergent: 2%; CHX counter: 25*

How did N#Cc1nc(COc2ccc(Cl)cc2Cl)oc1N1CCN(c2ccccc2)CC1 do in these assays?
SARS PLP yeast: -10%; AmpC inh no detg: 9%; Shiga toxin inh: -4; AMA1-RON2 inh: inconclusive; AmpC detergent: 6%; CHX counter: 9

How did CCOc1ccc(C(=O)N2CCN(c3ccccc3)CC2)cc1 do in these assays?
SARS PLP yeast: 0%; AmpC inh no detg: 19%; Shiga toxin inh: 30*; AMA1-RON2 inh: 2%; AmpC detergent: 7%; CHX counter: 11

How did Nc1c2c(nc3sc4c(c13)CCCCC4)CCCC2 do in these assays?
SARS PLP yeast: -64%; AmpC inh no detg: -1%; Shiga toxin inh: 137*; AMA1-RON2 inh: -9%[11.6 µM]; AmpC detergent: inconclusive; CHX counter: 62*

How did Cc1ccc(C(=O)N/C(=C\c2ccc(-c3ccccc3[N+](=O)[O-])o2)C(=O)NCCN(C)C)cc1 do in these assays?
SARS PLP yeast: -6%; AmpC inh no detg: 108%; Shiga toxin inh: 18; AMA1-RON2 inh: 36%; AmpC detergent: 4%; CHX counter: 13*

How did O=C(Cc1cccs1)N/N=C/C=C/c1ccco1 do in these assays?
SARS PLP yeast: -1%; AmpC inh no detg: -26%; Shiga toxin inh: active; AMA1-RON2 inh: -9%; AmpC detergent: inconclusive; CHX counter: 26*

How did c1ccc(-c2nnsc2-c2ncc[nH]2)cc1 do in these assays?
SARS PLP yeast: 1%; AmpC inh no detg: -25%; Shiga toxin inh: 10; AMA1-RON2 inh: -2%; AmpC detergent: -1%; CHX counter: -2

How did Cc1noc(-c2ccc(-c3noc(-c4ccc(Cl)cc4)n3)cc2)n1 do in these assays?
AmpC detergent: -5%
